Screening data from PubChem BioAssay.
ALOX12 inhib: qHTS Assay for Inhibitors of 12-hLO (12-human lipoxygenase) | Polyunsaturated fatty acid lipoxygenase ALOX12 (Homo sapiens), P18054 | purified 12-hLO, xylenol orange hydroperoxide absorbance | 0.12% of 150,000 active | Potency, µM (top dose mostly 57.1 µM), inactives show top-dose activity change, negative = inhibition, hits mostly inhibitors; note: potency is the fitted concentration of half-maximal effect; nearly all actives have a fitted effect of over 55% in size
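Xylenol orange chromogenic assay: hydroperoxide from 12hLO oxidises Fe(II), giving red-shifted Fe(III)-XO absorbance. Conditions: 150 nM enzyme, 40 uM arachidonic acid, 25 mM Hepes pH 7.0, 0.01% Triton X-100, 30 min, room temperature.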
15-hLO-2 inh: qHTS Assay for Inhibitors of 15-hLO-2 (15-human lipoxygenase 2). Polyunsaturated fatty acid lipoxygenase ALOX15B (Homo sapiens), O15296. purified 15hLO-2, xylenol orange hydroperoxide absorbance. Potency, µM (titrated, usually from 57.1 µM), inactives show at the highest dose activity change, negative = inhibition, usual class: inhibitors. 0.56% of 110,000 active; note: potency is the fitted concentration of half-maximal effect; nearly all actives have a fitted effect of over 60% in size
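Purified human 15hLO-2 (50 nM final) preincubated with compounds 15 min at room temperature in 25 mM Hepes pH 7.5, 0.01% Triton X-100, then 45 uM arachidonic acid added for 90 min; hydroperoxide detected via ferrous/xylenol orange, 573/405 nm absorbance ratio.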
IMPase inh: qHTS Assay for Identifying the Cell-Membrane Permeable IMPase Inhibitors. Inositol monophosphatase 1 (Rattus norvegicus), P97697. CHO-M1 cells, IP1 accumulation, HTRF TR-FRET ratio. inhibition (IP1 accumulation), % at 46.1 µM. 120,000 tested, under 10 active; active = well fitted curve in the direction sought with a large enough effect in the signal ratio, not every such curve was filed as active; inconclusive = small, poorly fitted or top-dose-only effect, or a change in a side signal; inactive = no such curve, though single readings can be large or run the other way; the % refers to the signal ratio;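 note: cells stimulated with carbachol in lithium chloride buffer; plate controls were DMSO basal wells for no effect and reference inhibitor wells for full effect; higher means more IMPase inhibition seen as more IP1 and lower FRET ratio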
Target sequence (P97697 whole entry, looked up): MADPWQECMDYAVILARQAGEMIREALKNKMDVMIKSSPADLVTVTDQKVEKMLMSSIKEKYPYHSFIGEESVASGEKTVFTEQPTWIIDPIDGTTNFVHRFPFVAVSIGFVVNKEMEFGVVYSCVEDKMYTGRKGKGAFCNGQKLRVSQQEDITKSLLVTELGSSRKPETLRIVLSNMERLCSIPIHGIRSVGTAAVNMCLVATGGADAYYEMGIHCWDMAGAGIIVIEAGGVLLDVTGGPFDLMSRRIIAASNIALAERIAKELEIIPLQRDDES
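Seeded CHO-M1 cells were dosed with compound at up to 46 uM, stimulated with carbachol for 30 min, then lysed in IP-One detection reagents. Higher IP1 lowers the TR-FRET signal.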
PNC assembly inh: High Content Assay for Compounds that inhibit the Assembly of the Perinucleolar Compartment; 3.1% of 140,000 active; AID 2417, 2010; PC3M PTB-GFP, PNC prevalence imaging, 16 h; stronger effect = lower value; activity change (PNC), negative = inhibition, % at 10 µM;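 active = readout at or below -70, meaning at least 70% loss of cells showing the perinucleolar compartment, a nuclear body marking cancer cells; inconclusive = readout between -30 and a set limit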;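 note: plate controls were DMSO wells for no effect and camptothecin positive control wells for full effect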
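Read-out is percentage of cells bearing a perinucleolar compartment, from automated 20x imaging of fixed, Hoechst-stained PC3M PTB-GFP cells. Cells were seeded 4 h, then exposed 16 h to compound (23 nl of library stock) in duplicate plates.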
* = called active by the depositor; ? = inconclusive; / = not tested or not shown; [ ] = another dose, or the depositor's remark. A selection: hits, their analogues and other compounds. The true share with any hit is near 3%. Unless noted, calls come from the whole dose curve; as a rule, active = well fitted curve in the direction sought with a large enough effect; inconclusive = small, poorly fitted or top-dose-only effect, or another doubt; inactive = no such curve, though single readings can be large; an effect the other way counts as inactive or inconclusive. Unless noted, % is set by controls: 0 for no effect and ±100 for the full control effect.

SMILES | ALOX12 inhib | 15-hLO-2 inh | IMPase inh | PNC assembly inh
O=C(O)c1ccccc1C(=O)N(Cc1ccccc1)Cc1ccccc1 | 10% | -1% | -6 | 15
COC(=O)NC1(C(F)(F)F)C(=O)NC(C)=C1C(=O)OC (configuration not stated) | -1% | 1% | -16 | -107*
CCOC(=O)CCCOC(=O)c1ccc(S(=O)(=O)N(C)C)cc1 | -1% | / | -5 | -100*
CC(C)(C)NC(=O)C(c1ccco1)N(Cc1ccc(F)cc1)C(=O)c1snc(C(N)=O)c1N (configuration not stated) | -3% | -8% | 13 | -9
CC(=O)N1CCN(c2ccc(NC(=O)c3ccc(C(C)(C)C)cc3)cc2)CC1 | -3% | 5%[11.4 µM] | -2[1.84 µM] | ?
O=S(=O)(c1cccc(-c2nnco2)c1)N1CCCC1 | -2% | -3% | -7 | -107*
Cc1ccc(C)n1-c1sc2c(c1C#N)CCCC2 | -23% | / | 1 | -100*
O=C(N/N=C\c1cccc(OC(=O)c2ccco2)c1)c1ccc2c(c1)OCO2 | -4% | / | / | ?
O=C(c1csnn1)N1CCC[C@@]2(CCN(Cc3cc(C(F)(F)F)cc(C(F)(F)F)c3)C2)C1 | 2% | 20% | / | /
COc1ccc(-c2cc(C(=O)NCCCn3ccnc3)no2)cc1OC | 0% | 7% | -3 | -2
COc1cc(C(=O)Nc2sc3c(c2C#N)CCCC3)c(Br)c(OC)c1OC | / | / | -9 | /
Cc1ccc(S(=O)(=O)Nc2nc(C)c(NC(=O)OCCCl)s2)cc1 | 2% | -10% | -3 | ?
COc1ccccc1NC(=O)COC(=O)c1ccccc1OCC(=O)Nc1ccc(SC(F)F)cc1 | -1% | / | / | 15
COC(=O)c1ccc(/C=C(\C#N)C(=O)NC(C)c2ccccc2)cc1 (configuration not stated) | -5% | / | 7 | -100*
CC(CC1C(C#N)=C(N)SC(N)=C1C#N)c1ccccc1 (configuration not stated) | -7% | 20µM* | 3 | 16
N/C(=N\OC(=O)COc1ccc(Br)cc1)c1ccncc1 | -3% | / | / | -102*
O=C1Cn2c(nc3ccccc32)N1c1ccccc1F | 2% | -2% | 1 | -102*
O=C1c2ccccc2C(=O)N1CCc1nc(-c2ccccn2)no1 | -3% | -8% | -5 | 8
COc1ccc(C(=O)Nn2cc3c(c2-c2ccccc2)c(=O)n(C)c(=O)n3C)cc1 | -10% | -10% | 10 | 5
CC1(C)NC(=O)N(CC(O)CN2CCCCC2)C1=O (configuration not stated) | -1% | 1% | -11 | -94*
CC(=O)CSc1nnc(NC(=O)CCc2ccccc2)s1 | -1% | 2% | -9 | 14
Nc1ncnc(Nc2ccc(F)cc2)n1 | 0% | / | / | -91*
Cc1cc2ncn(CCOc3ccccc3C#N)c2cc1C | -1% | 13%[2.29 µM] | -3 | ?
CCCCC1=CC2=CC(=O)C(C)(OC(=O)CC)C(=O)C2=CN1CCCN(CC)CC (configuration not stated) | 0%[11.4 µM] | / | / | /
CC1(C)Cc2nc3sc4c(SCC(=O)NCc5ccccc5)ncnc4c3cc2CO1 | -2% | 5% | 4 | -112*
SMILES | ALOX12 inhib | 15-hLO-2 inh | IMPase inh | PNC assembly inh
CCOc1ccc(NC(=O)c2ccccc2O)cc1 | 7% | / | 10 | -104*
Cc1[nH]nc2c1C(c1ccccc1F)CC(=O)N2 (configuration not stated) | 9% | / | 2 | -106*
Cc1cccc(/C=N/NC(=O)C2CCCNC2=O)c1 (configuration not stated) | -3% | / | / | -85*
O=C(N/N=C/c1cn(CCOc2ccccc2)c2ccccc12)c1ccncc1 | -1% | / | / | -8
CCCCN(C)C(=O)C1CCC(=O)N(c2cc(OC)c(OC)c(OC)c2)C1c1ccc(OC)cc1 (configuration not stated) | 3% | / | -5 | -100*
O=S(Cc1ccc(Cl)cc1)CC(O)COc1ccc(Cl)cc1 (configuration not stated) | -10% | 4% | 2 | 25
Cc1ccc(S(=O)(=O)Oc2ccc(N=Nc3ccc(-c4ccc(N=Nc5c(O)ccc6cc(S(=O)(=O)O)cc(S(=O)(=O)O)c56)c(C)c4)cc3C)cc2)cc1 | ? | 3.2µM* | / | /
CCc1nc(SCC(=O)N2c3ccccc3CC2C)c2c(C)c(C)sc2n1 (configuration not stated) | 5% | -2% | 5 | ?
COC(=O)C(Sc1nc(C)cc(C)c1C#N)c1ccccc1 (configuration not stated) | -11% | -5% | 12 | 61
C/C(=N\NC(=O)c1cccc(S(=O)(=O)Nc2ccccc2Cl)c1)c1ccco1 | 0% | / | / | 10
Cc1ccc(-n2c(C)cc(/C=N/NC(=O)c3ccc(CN4CCOCC4)cc3)c2C)cc1 | -3% | 29% | 4 | -29
c1ccc2[nH]c(SCc3cscn3)nc2c1 | -3% | 5% | -1 | -103*
CCCn1c(O)c(N=Nc2ccc3ccccc3n2)c2ccccc21 | -1% | / | / | -115*
CCC(C)NC(=O)C1CCCN1S(=O)(=O)c1ccc(Cl)cc1 (configuration not stated) | -1% | / | -5 | -119*
O=[N+]([O-])c1ccccc1C1Nc2cccc3cccc(c23)N1 | -3% | ? | 10 | ?
CCOC(=O)C1=C(CC)OC(N)=C(C#N)C1c1cccs1 (configuration not stated) | -28% | -9% | -2 | -7
Cc1cc(=O)oc2cc(NC(=O)c3cc4ccccc4o3)ccc12 | -7% | ? | -2 | 30
COc1ccc(/C=N/N2CCOCC2)cc1O | -1% | / | / | -81*
O=C1C2CCCN2C(c2ccc(F)cc2)N1c1ccc(Cl)cc1 (configuration not stated) | -13% | 10% | -3 | -98*
N#C/C(=N\Nc1cccc2ccccc12)c1nnc2n1CCCCC2 | 1% | / | -4 | -113*
Cc1ccc(NC(=O)CCSc2nc(-c3ccco3)cc(C(F)(F)F)n2)cc1F | / | / | -2 | /
CCOC(=O)Nc1ccc2c(c1)Nc1ccccc1S2 | -10% | 13µM* | 10 | 41
Cc1ccc(C(=O)COC(=O)c2ccc(-c3cnc4ccccc4n3)cc2)cc1C | 4% | / | 3 | 8
COc1ccc(N=C2SC(CC(=O)Nc3ccc(F)cc3)C(=O)N2Cc2ccco2)cc1 (configuration not stated) | -2% | / | / | -6
CCO/C=C/C(O)(CNC(=O)c1ccc(C(C)(C)C)cc1)C(F)(F)F (configuration not stated) | -7% | / | / | -11
SMILES | ALOX12 inhib | 15-hLO-2 inh | IMPase inh | PNC assembly inh
COc1ccccc1OCc1ccc(C(=O)N/N=C/c2ccco2)cc1 | 0% | / | / | -114*
CCOc1ccc(C(=O)OCC(=O)NCc2ccco2)cc1OCC | -1% | -14% | 0 | 8
Cn1c(=O)c2[nH]c(Nc3ccccc3)nc2n(C)c1=O | 1% | / | 18 | -100*
OCCN(C=NC1=NN(c2cccc(C(F)(F)F)c2)CC1)CCO | -30% | 25µM* | 13 | 43
CCN(CC)S(=O)(=O)c1ccc(OC)c(NC(=O)CSc2cc(Cl)ccc2Cl)c1 | 3% | / | / | ?
O=C(CSC1=NS(=O)(=O)c2ccccc21)Nc1ccccc1 | 3% | 13µM* | 0 | 0
Cn1cccc1C(=O)NC(=O)CSc1cccc[n+]1[O-] | -5% | -8% | -5 | -95*
COc1ccc(N2COC3c4cccc5cccc(c45)C32)cc1 (configuration not stated) | -10% | / | 7 | 11
